About 83,000 compounds went through this panel and 20% of them were active in at least one assay; those are over-represented in the sample as a whole.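 Interpretation: 100, growth as untreated; towards 0, rising growth inhibition; 0, no net growth; 0 to -100, cell death. Compounds scoring below 10 were considered active.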 Unmarked numbers belong to inactive results. Activity calls are given as the source filed them.
Key:
Assay in all cases: NCI-60 one-dose screen, 48 h (100 = growth as untreated, 0 = no growth, -100 = all killed)
Settings in all cases: 10 µM unless noted
[1] = system: SK-MEL-2 melanoma
[2] = system: EKVX NSCLC
[3] = system: SN12C renal
[4] = system: UO-31 renal
[5] = system: TK-10 renal
[6] = system: ACHN renal
[7] = system: CAKI-1 renal
[8] = system: A498 renal
[9] = system: CCRF-CEM leukemia
[10] = system: MOLT-4 leukemia
[11] = system: SR leukemia
[12] = system: RPMI-8226 leukemia
[13] = system: OVCAR-5 ovarian
[14] = system: OVCAR-4 ovarian
[15] = system: SK-OV-3 ovarian
[16] = system: IGROV1 ovarian
[17] = system: OVCAR-3 ovarian
[18] = system: HS 578T breast
[19] = system: NCI/ADR-RES ovarian
[20] = system: OVCAR-8 ovarian

Row | SMILES | growth [1] | growth [2] | growth [3] | growth [4] | growth [5] | growth [6] | growth [7] | growth [8] | growth [9] | growth [10] | growth [11] | growth [12] | growth [13] | growth [14] | growth [15] | growth [16] | growth [17] | growth [18] | growth [19] | growth [20]
1 | CNC(=O)OC1C(O[C@H]2C[C@H]3[C@@H]4CC=C5C[C@@H](O)CC[C@]5(C)[C@H]4CC[C@]3(C)[C@H]2[C@H](C)C(=O)CCC(C)C)OCC(O)C1OC1OCC(O)C(O)C1OC(=O)c1ccc(OC)cc1 (stereo not given in full) | -33.6% (active) | 30.1% | 59.9% | -18.8% (active) | 14% | 39.2% | 0.834% (active) | -60.3% (active) | -13.7% (active) | -40.2% (active) | 1.47% (active) | -25.5% (active) | 38.8% | 55.8% | -20.6% (active) | 28.3% | 62.7% | -5.93% (active) | 82.8% | 
2 | CS(=O)(=O)c1ccc(C(=O)N/N=C/c2ccccc2Cl)cc1 | 104% | 97% | 98.3% | 84.3% | 110% | 108% | 97.8% | 91.3% | 108% | 67.7% | 92.5% | 115% | 109% | 95.9% | 88.3% | 107% | 103% | 98.1% | 106% | 
3 | COc1cc(C2CC(c3ccc(Cl)cc3)=NN2C(C)=O)ccc1Oc1nc2c(c(=O)n(C)c(=O)n2C)n1C (stereo not given) | 105% | 83.6% | 50.3% | 76.3% | 110% | 87.2% | 81.5% | 77.4% | 80.5% | 62.6% | 78.5% | 72.1% | 108% | 67.9% | 112% | 82.3% | 102% | 80.5% | 61.6% | 
4 | Cc1ccc(OC2=C(C#N)C(=N)N3C(=NN2)Sc2c(C)ccc(C)c23)cc1 | 121% | 91.5% | 106% | 82.7% | 129% | 99% | 86% | 94.9% | 94.9% | 89.1% | 98.2% | 105% | 128% |  | 96.2% | 87.7% | 117% |  | 101% | 104%
5 | O=C(NO)c1ccc(CNc2cccc3nc(C4CC4)n(-c4ccccc4)c(=O)c23)cc1 | 53.7% | 42.2% | 15.5% | 3.57% (active) | 13.6% | 3.75% (active) | 7.51% (active) | 13.7% | -13.3% (active) | -21.7% (active) | 1.62% (active) | -26.6% (active) | 35.7% | 11.5% | 16% | 8.21% (active) | 0.886% (active) | 39.8% | -10.7% (active) | 
6 | CC(C)CC1NC(=O)C(CC(C)C)N(CO)C1=O (stereo not given) | 93.9% | 115% | 99.4% | 84.5% | 97.9% | 108% | 99.8% | 95.9% | 84.7% | 92.7% | 96.4% | 81.1% | 106% | 113% | 102% | 106% | 123% | 106% | 117% | 
7 | C=CCOc1ccc2c(C)cc(=O)oc2c1 | 129% | 106% | 115% | 115% | 91.9% | 108% | 97.9% | 71% | 96.2% | 107% | 128% | 93.8% | 113% |  | 117% | 113% | 105% |  | 104% | 103%
8 | CCc1c(C)c2ccc(O)c(-c3cc(-c4ccccc4)c(C#N)c(=O)[nH]3)c2oc1=O | 117% | 101% | 105% | 62.9% | 124% | 103% | 70% | 116% | 103% | 98.3% | 95.5% | 81% | 95.1% |  | 95.9% | 101% | 88.8% | 118% | 99.9% | 100%

— PubChem BioAssay (NCI)
